Measurements reported in PubChem BioAssay (NCATS).
Inconclusive results are not listed. Values without a mark were called inactive. The source made the active and inactive calls. Calls follow the shape of the dose curve; as a rule, active = well fitted activation curve with a large enough effect; inconclusive = small, poorly fitted or top-dose-only effect; inactive = no such curve, though single readings can be large or run the other way.
Potency is read from the fitted curve at half-maximal effect.

The compounds below were run against Cellular tumor antigen p53 (Homo sapiens) (UniProt P04637) (assay: Primary qHTS for small molecule compounds that upregulate eGFP-tagged delta133p53alpha (in N-terminal) cells. (AID 2060322; also: nearly all actives have a fitted effect of over 75% in size;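 as to activation: series mostly up to about 56 µM; 0% = DMSO vehicle and 100% = reference activator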)). Settings: NCI-H358 eGFP-delta133p53alpha fluorescence, 24 h; activation: hits give high values.
Chain of Cellular tumor antigen p53 (Homo sapiens) (P04637 whole entry, looked up): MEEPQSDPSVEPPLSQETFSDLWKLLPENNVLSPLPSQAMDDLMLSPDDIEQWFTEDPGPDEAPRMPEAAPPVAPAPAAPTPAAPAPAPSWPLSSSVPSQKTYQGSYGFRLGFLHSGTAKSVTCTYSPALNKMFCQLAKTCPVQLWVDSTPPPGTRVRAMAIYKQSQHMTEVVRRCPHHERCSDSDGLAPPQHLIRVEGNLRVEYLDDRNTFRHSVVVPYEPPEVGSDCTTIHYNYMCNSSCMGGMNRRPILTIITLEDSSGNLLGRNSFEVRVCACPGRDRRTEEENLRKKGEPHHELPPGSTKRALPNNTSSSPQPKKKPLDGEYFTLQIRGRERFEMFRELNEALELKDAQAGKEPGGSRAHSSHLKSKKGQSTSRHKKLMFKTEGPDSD
Method in brief: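 NCI-H358 cells pre-induced 24 h with 10 ng/ml doxycycline for eGFP-delta133p53alpha, plated dox-free and exposed 24 h at 37C to titrated compounds. Fixed, Hoechst-stained; gated GFP peak intensity by laser scanning cytometry, normalized to DMSO (0%) and 57.5 uM 5-azacytidine (100%).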
Compound `O=C(CCCCl)c1ccc(F)cc1` has an activation of -10.9%. In the case of `Nc1ccc(Cl)cc1N`, the Potency is reported as 22.4 µM (active). With `C=CCC1([C@H](C)CCC)C(=O)NC(=O)NC1=O` the activation was 7.34%. With `NC(=O)OCCCc1ccccc1` the activation was -0.565%. Work on `S=C(SSC(=S)N1CCCCC1)N1CCCCC1` yielded an activation of -16.7%. With `OC(O)C(Cl)(Cl)Cl` the activation was -29.9%. Work on `CC[N+]1(C)CCCC(OC(=O)C(O)(c2ccccc2)c2ccccc2)C1` (centres undefined) yielded an activation of 8.47%. `O=[N+]([O-])c1cc([As](=O)(O)O)ccc1O` gave an activation of 9.21%. In the case of `C[C@@H]1CC[C@H]2[C@@H](C)C(=O)O[C@@H]3O[C@@]4(C)CC[C@H]1[C@]32OO4`, the activation is reported as 5.37%. `COc1ccc2c(c1)CN(C)CC2c1ccc(Cl)c(Cl)c1` (centres undefined) was tested, and the activation was 10.8%. Work on `CCN(CC)CCc1c[nH]c2ccccc12` yielded an activation of -8.47%. Compound `Nc1ccccc1` has an activation of -8.47%. In the case of `C[C@H]1CNCCc2ccc(Cl)cc21`, the activation is reported as -8.37%. In the case of `FC(F)(F)c1cccc(C2=CCN(CCc3ccc4ccccc4c3)CC2)c1`, the activation is reported as -5.08%. With `CCOC(=O)C1(c2ccccc2)CCN(CCC(C#N)(c2ccccc2)c2ccccc2)CC1` the activation was -1.69%. Compound `CC(C(O)c1ccccc1)N(C)C/C=C/c1ccccc1` (centres undefined) has an activation of -4.18%. `NC1=NC(=O)C(c2ccccc2)O1` (centres undefined) showed an activation of 0.565%. For `Oc1ccccc1-c1ccccc1`, the activation was 10%. `O=C(O)c1ccnc2cc(C(OCCN3CCC(F)(F)CC3)c3ccccc3Cl)[nH]c12` (centres undefined) gave an activation of -26.8%. Work on `c1ccc(CN2CCNCC2)cc1` yielded an activation of 15.3%. `Cc1ccc(-c2nc3ccc(C)cn3c2CC(=O)N(C)C)cc1` was tested, and the activation was -32.2%. `CCC(=O)OC1CCC2C3CCC4=CC(=O)CC[C@@]4(C)C3CC[C@]12C` (some centres undefined) gave an activation of 14.6%. `CO/C=C(/C(=O)OC)c1ccccc1Oc1cc(Oc2ccccc2C#N)ncn1` was tested, and the activation was -36.8%. `O=C(O)COc1nc(Cl)c(Cl)cc1Cl` showed an activation of 6.21%. Work on `O=C1CN2CCOC2(c2ccccc2Cl)c2cc(Cl)ccc2N1` (centres undefined) yielded an activation of 14.2%. `CN(C)C(=O)Oc1cc(OC(=O)N(C)C)cc(C(O)CNC(C)(C)C)c1` (centres undefined) gave an activation of -17.6%. `CCC1(CC)C(=O)C=CNC1=O` gave an activation of -17.5%. With `C[C@@H]1[C@@H](CC(C[C@H]2O[C@@H]3O[C@]4(C)CC[C@@H]5[C@H](C)CC[C@@H]([C@H]2C)[C@@]35OO4)C[S+](=O)([O-])c2ccc(COC(=O)N(C)C)cc2)O[C@@H]2O[C@]3(C)CC[C@H]4[C@H](C)CC[C@@H]1[C@@]24OO3` (some centres undefined) the activation was 8.23%. `CN1C(=O)CN=C(c2ccccc2)c2cc([N+](=O)[O-])ccc21` gave an activation of -19.8%. In the case of `Nc1nc(N)nc(NC2CC2)n1`, the activation is reported as 5.02%. For `CC(O)=C(C#N)C(=O)Nc1cc(Br)ccc1Br`, the activation was 1.6%. Compound `O=C(NC(=O)c1c(F)cccc1F)Nc1cc(Cl)c(OC(F)(F)C(F)C(F)(F)F)cc1Cl` (centres undefined) has an activation of -13.4%. In the case of `CCC(CC)(CNC(=O)CCCO)c1cccc(OC)c1`, the activation is reported as 16.7%. For `O=C(O)c1ccc(=O)[nH]c1`, the activation was 11.9%. In the case of `O=C1NCN(c2ccccc2)C12CCN(CCCOc1ccc(F)cc1)CC2`, the activation is reported as 0.837%. Compound `CCOC(=O)C1(c2ccccc2)CCN(CCc2ccc(N)cc2)CC1` has an activation of -6.69%. In the case of `CCN(CCO)CCn1c(Cc2ccccc2)nc2c1c(=O)n(C)c(=O)n2C`, the activation is reported as 16.7%. `COC(=O)c1cncn1C(C)c1ccccc1` (centres undefined) gave an activation of -29.3%. For `C[C@@H]1CN(C2CCC(C#N)(c3ccc(F)cc3)CC2)CC[C@]1(C(=O)O)c1ccccc1` (some centres undefined), the activation was 10.7%.
